Consider 21 compounds from PubChem BioAssay (Tox21).

Results filed as inconclusive are left out. Unmarked numbers belong to inactive results. Calls of active or inactive are those of the source. Unless noted, the call rests on the fitted dose curve; in most records, active means well fitted curve in the direction sought with a large enough effect in the repeat runs; inconclusive means weak or mixed curves; inactive means no such curve, though single readings can be large; an effect the other way counts as inactive or inconclusive.

Test [1] can be described thus: qHTS assay to identify aromatase inhibitors - cell viability counter screen (AID 743084;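 further: cells stimulated with testosterone during compound exposure; nearly all actives have a fitted effect of over 55% in size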; further: potency means the concentration at half of the fitted maximal effect). (In general: qHTS replaces the single test concentration by a dilution series.)
Test [2] can be described thus: qHTS assay to identify small molecule that activate the aryl hydrocarbon receptor (AhR) signaling pathway - cell viability counter screen (AID 743086). Further: nearly all actives have a fitted effect of over 45% in size. Further: potency means the concentration at half of the fitted maximal effect. An outline of the steps:
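HepG2-AhR-luc (HG2L7.5c1) cells, 4000/well, were preincubated 5 h at 37C, exposed to compound in qHTS format for 24 hr at 37C, then given CellTiter-Fluor for 30 min; viability was read as fluorescence in the reporter wells.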

Test [3] concerns the target Peroxisome proliferator-activated receptor gamma (Homo sapiens) (UniProt P37231). As to the kind of experiment: qHTS assay to identify small molecule agonists of the peroxisome proliferator-activated receptor gamma (PPARg) signaling pathway (AID 743094; active means well fitted activation curve with a large enough effect in the signal ratio in the repeat runs, not every such curve was filed as active; the % refers to the signal ratio). Summed up:
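Agonist activity was taken from a beta-lactamase reporter (FRET substrate, 1 h at room temperature) in HEK293H cells carrying a PPARg UAS-bla construct. Compounds in DMSO were incubated 17 h at 37C after a 5 h cell pre-incubation.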

Test [4] is described as follows: qHTS assay to identify small molecule phospholipidosis (PLD) inducers (AID 1259344; active means well fitted curve in the direction sought with a large enough effect; an effect the other way counts as inactive or inconclusive). An outline of the steps:
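After 4 h attachment on collagen I, HepG2 cells were dosed with compound alongside LipidTOX Red, kept 24 h at 37 C, fixed, and imaged for lamellar phospholipid pits.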

In test [5] the target is Nuclear receptor subfamily 1 group I member 2 (Rattus norvegicus) (UniProt Q9R1A7). In words: Rat pregnane X receptor (rPXR) activation by small molecules, qHTS assay (AID 1346983). Further: nearly all actives have a fitted effect of over 20% in size. Further: potency means the concentration at half of the fitted maximal effect. As to conditions: rPXR luciferase reporter cells, One-Glo luminescence, 24 h; max activation: hits give high values. Summed up: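 Cell-based rPXR luciferase reporter assay, 2,000 cells per well, rested 5hr at 37 C before compound addition in DMSO, then 24 hr at 37 C. One-Glo reagent was added and luminescence read after 30 min at room temperature.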
Nuclear receptor subfamily 1 group I member 2 (Rattus norvegicus), sequence (Q9R1A7 whole entry, looked up): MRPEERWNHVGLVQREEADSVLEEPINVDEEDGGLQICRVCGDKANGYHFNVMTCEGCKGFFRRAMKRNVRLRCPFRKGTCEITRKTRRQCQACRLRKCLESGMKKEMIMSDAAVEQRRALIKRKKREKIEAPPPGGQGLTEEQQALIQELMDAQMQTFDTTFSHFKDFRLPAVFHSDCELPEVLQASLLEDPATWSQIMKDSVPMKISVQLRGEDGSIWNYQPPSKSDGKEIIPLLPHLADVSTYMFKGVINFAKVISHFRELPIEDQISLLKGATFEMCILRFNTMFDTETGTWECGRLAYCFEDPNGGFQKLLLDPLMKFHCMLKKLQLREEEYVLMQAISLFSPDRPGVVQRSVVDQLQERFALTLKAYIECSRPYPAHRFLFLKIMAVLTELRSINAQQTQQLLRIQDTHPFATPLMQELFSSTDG

The target in test [6] is Nuclear receptor subfamily 1 group I member 2 (Homo sapiens) (UniProt O75469). In words: CYP3A4 induction through human pregnane X receptor (PXR) by small molecules, qHTS assay (AID 1346984). Further: nearly all actives have a fitted effect of over 40% in size. An outline of the steps:
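Read-out is luminescence after One-Glo addition, following a 3 hr, 37C incubation with Luciferin-IPA CYP3A4 substrate (3uM final). Before that, compounds were on DPX-2 cells (HepG2 co-transfected with PXR element plus CYP3A4-promoter luciferase) for 24 hr at 37C.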

For test [7] the target is unchanged. In words: Human pregnane X receptor (PXR) activation by small molecules, qHTS assay (AID 1346985). Further: nearly all actives have a fitted effect of over 40% in size. An outline of the steps:
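DPX-2 cells (HepG2 co-transfected with a PXR response element and a CYP3A4-promoter luciferase construct) were seeded at 2,000 per well, rested 5 hr at 37C, then exposed to DMSO-dissolved compounds for 24 hr. Activation was read as luciferase luminescence.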

Test [8] deals with Aryl hydrocarbon receptor (Homo sapiens) (UniProt P35869). In words: qHTS assay to identify small molecule that activate the aryl hydrocarbon receptor (AhR) signaling pathway (AID 743085).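 Further: HG2L7.5c1 human HepG2 liver cells with stably integrated DRE-driven firefly reporter; series mostly up to about 70 µM; nearly all actives have a fitted effect of over 15% in size.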 Summed up: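 Stably transfected human liver carcinoma cells (HG2L7.5c1; 20 DRE-firefly luciferase) were incubated 5 h, dosed, and kept 24 h at 37C. Agonism was scored from increased luciferase luminescence.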
Aryl hydrocarbon receptor (Homo sapiens), sequence (P35869 whole entry, looked up): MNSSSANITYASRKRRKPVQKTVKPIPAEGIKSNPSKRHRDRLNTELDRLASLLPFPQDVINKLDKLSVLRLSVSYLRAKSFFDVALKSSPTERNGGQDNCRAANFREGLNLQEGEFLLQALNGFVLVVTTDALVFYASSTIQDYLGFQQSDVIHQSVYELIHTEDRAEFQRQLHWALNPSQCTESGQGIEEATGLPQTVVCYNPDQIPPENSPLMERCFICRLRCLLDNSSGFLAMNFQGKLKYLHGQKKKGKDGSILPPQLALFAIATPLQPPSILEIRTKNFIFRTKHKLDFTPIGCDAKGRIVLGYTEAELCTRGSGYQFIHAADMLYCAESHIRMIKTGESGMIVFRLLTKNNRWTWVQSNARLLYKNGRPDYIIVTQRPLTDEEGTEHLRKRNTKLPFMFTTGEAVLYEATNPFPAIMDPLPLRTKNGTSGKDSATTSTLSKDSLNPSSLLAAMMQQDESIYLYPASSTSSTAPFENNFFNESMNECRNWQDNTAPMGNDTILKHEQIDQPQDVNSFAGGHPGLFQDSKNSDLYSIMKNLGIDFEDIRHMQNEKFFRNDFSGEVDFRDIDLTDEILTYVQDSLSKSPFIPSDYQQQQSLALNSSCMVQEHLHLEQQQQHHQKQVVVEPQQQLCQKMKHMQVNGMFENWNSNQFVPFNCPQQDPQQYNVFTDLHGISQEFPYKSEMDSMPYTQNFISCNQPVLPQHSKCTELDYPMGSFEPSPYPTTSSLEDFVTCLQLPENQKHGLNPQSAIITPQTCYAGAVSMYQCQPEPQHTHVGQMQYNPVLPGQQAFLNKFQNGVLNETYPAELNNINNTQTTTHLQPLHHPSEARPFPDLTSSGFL
On the % scale 0 is the no-effect control and ±100 the full control effect.

Peroxisome proliferator-activated receptor gamma (Homo sapiens), sequence (P37231 whole entry, looked up): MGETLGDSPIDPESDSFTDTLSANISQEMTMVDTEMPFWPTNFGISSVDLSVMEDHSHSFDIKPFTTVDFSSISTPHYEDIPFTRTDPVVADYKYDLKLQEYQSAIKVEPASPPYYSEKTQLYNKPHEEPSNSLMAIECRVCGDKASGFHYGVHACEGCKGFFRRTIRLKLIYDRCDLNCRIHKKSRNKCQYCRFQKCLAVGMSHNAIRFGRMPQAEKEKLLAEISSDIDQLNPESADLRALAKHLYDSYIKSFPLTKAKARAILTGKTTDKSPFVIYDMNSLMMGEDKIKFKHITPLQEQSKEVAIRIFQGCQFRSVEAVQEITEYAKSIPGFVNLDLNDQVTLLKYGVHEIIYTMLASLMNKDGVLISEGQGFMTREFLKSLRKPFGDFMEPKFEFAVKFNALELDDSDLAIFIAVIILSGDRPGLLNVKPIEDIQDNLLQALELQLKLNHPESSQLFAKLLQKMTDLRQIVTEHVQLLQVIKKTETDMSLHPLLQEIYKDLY

With `O=C(CCCCCCCCCCCCC1CCCC1)Nc1ccc(S(=O)(=O)c2ccc(NC(=O)CCCCCCCCCCCCC3CCCC3)cc2)cc1`, the Potency entry in test [1], in test [2], in test [3], in test [4], in test [6] and in test [7] was “inactive” throughout. For the same compound, the max activation in test [5] was -2.51%.
In the case of `CO[C@@H]1[C@@H](O[C@@H]2O[C@H](C)[C@@H](O[C@H]3C[C@@](C)(O)[C@@H](OC(=O)CC(C)C)[C@H](C)O3)[C@H](N(C)C)[C@H]2O)[C@@H](CC=O)C[C@@H](C)C(=O)/C=C/C2OC2C[C@@H](C)OC(=O)C[C@H]1OC(C)=O` (stereo not given in full), the Potency result in test [8], in test [4], in test [6] and in test [7] was “inactive” each time. The max activation in test [5] was -11.7%.
As for `O=S(=O)(O)c1cc(O)c2c(N=Nc3ccc(Nc4ccccc4)c4c(S(=O)(=O)O)cccc34)cc(S(=O)(=O)O)cc2c1`, the Potency was 16.8 µM (active) in test [1] and 11.9 µM (active) in test [2]. Further, the Potency result in test [3], in test [4], in test [6] and in test [7] was “inactive” throughout. The max activation in test [5] is -12%.
On to `O=C1c2ccccc2C(=O)C1c1ccc(Cl)cc1`, for which the Potency entry in test [1], in test [2], in test [3], in test [4], in test [6] and in test [7] was “inactive” throughout. For the same compound, the max activation in test [5] was -2.83%.
Consider `Cc1c(Cl)cccc1Nc1ncccc1C(=O)O`, for which the Potency entry in test [1], in test [2], in test [3], in test [4], in test [6] and in test [7] was “inactive” each time. Further, the max activation in test [5] is 0.0958%.
As for `O=C(OC1C[C@@H]2CC3C[C@H](C1)N2CC3=O)c1c[nH]c2ccccc12` (stereo not given in full), the Potency result in test [1], in test [3], in test [4], in test [6] and in test [7] was “inactive” in each case. Besides, the max activation in test [5] is 6.05%.
As for `CCN(CC)Cc1cc(Nc2ccnc3cc(Cl)ccc23)ccc1O`, the Potency entry in test [8], in test [2], in test [4], in test [6] and in test [7] was “inactive” throughout. In addition, in test [5], the max activation was -2.52%.
For `CC(=O)N[C@@H]([C@@H](O)[C@H](O)[C@H](O)CO)[C@@H](O)CC(=O)C(=O)O`, the Potency result in test [1], in test [2], in test [3], in test [4], in test [6] and in test [7] was “inactive” each time. Also, in test [5], the max activation was -0.275%.
On to `C=C1CC[C@H](O)CC1=C/C=C1\CCC[C@]2(C)[C@@H]([C@H](C)CCCC(C)(C)O)CC[C@@H]12`, for which the Potency result in test [1], in test [2], in test [4], in test [6] and in test [7] was “inactive” each time. Also, the max activation in test [5] was -20.1%.
For the compound `C=CC1=C(C)C2=CC3=NC(=C(CC(=O)[O-])C4=NC(=C(C)C4=C([O-])[O-])C=c4[n-]c(c(C)c4CC)=CC1=N2)C(CCC(=O)[O-])C3C.[Cu+2].[Na+].[Na+].[Na+]` (stereo not given), the Potency in test [1] and in test [2] was 23.7 µM (active) each time. The Potency result in test [3], in test [4], in test [6] and in test [7] was “inactive” in each case. Also, the max activation in test [5] is -0.69%.
Turning to `NC(Cc1ccccc1)C(=O)O` (stereo not given), the Potency result in test [1], in test [2], in test [3], in test [4], in test [6] and in test [7] was “inactive” each time. Further, the max activation in test [5] was 14.8%.
On to `O=C(O)CN(CC(=O)O)CC1=CC2C(=CC1=O)Oc1cc(O)c(CN(CC(=O)O)CC(=O)O)cc1C21OC(=O)c2ccccc21` (stereo not given), for which the Potency entry in test [8], in test [4], in test [6] and in test [7] was “inactive” throughout. Also, in test [5], the max activation was 0.33%.
As to `CCCC(=O)O[C@]1(C(=O)COC(C)=O)CC[C@H]2[C@@H]3C[C@H](F)C4=CC(=O)C=C[C@]4(C)[C@@]3(F)[C@@H](O)C[C@@]21C`, the Potency result in test [8], in test [4], in test [6] and in test [7] was “inactive” throughout. In test [5], the Potency was 2.51 µM (active).
With `NCc1ccccc1CC(=O)N[C@@H]1C(=O)N2C(C(=O)O)=C(CSc3nnnn3CC(=O)O)CS[C@H]12`, the Potency result in test [1], in test [2], in test [3], in test [4], in test [6] and in test [7] was “inactive” in each case. Besides, in test [5], the max activation is -0.103%.
Consider `O=C(Cc1cccs1)N[C@@H]1C(=O)N2C(C(=O)[O-])=C(C[n+]3ccccc3)CS[C@H]12`, for which the Potency result in test [1], in test [2], in test [3], in test [4], in test [6] and in test [7] was “inactive” in each case. Besides, the max activation in test [5] was -1.81%.
Regarding `CC(C)(C)NCC(O)CSc1nc(-c2ccc(C(N)=O)s2)cs1` (stereo not given), the Potency entry in test [1], in test [2], in test [3], in test [4], in test [6] and in test [7] was “inactive” in each case. In test [5], the max activation was -4.09%.
In the case of `CCCCCCCCCCCCCC[n+]1ccc(C)cc1`, the Potency entry in test [8], in test [4], in test [6] and in test [7] was “inactive” throughout. The max activation in test [5] is -19.6%.
Consider `OC[C@H]1O[C@@H](O[C@H]2[C@H](O)[C@@H](O)[C@H](O)O[C@@H]2CO)[C@H](O)[C@@H](O)[C@@H]1O`, for which the Potency result in test [1], in test [2], in test [3], in test [4], in test [6] and in test [7] was “inactive” throughout. In addition, the max activation in test [5] is -4.71%.
As for `CC1(O)CCC(C(C)(C)O)CC1` (stereo not given), the Potency entry in test [1], in test [2], in test [3], in test [4], in test [6] and in test [7] was “inactive” in each case. Besides, the max activation in test [5] was -1.3%.
On to `CC1CS(=O)(=O)CCN1/N=C/c1ccc([N+](=O)[O-])o1` (stereo not given), for which the Potency entry in test [1], in test [3], in test [4], in test [6] and in test [7] was “inactive” in each case. Also, in test [5], the max activation is -7.04%.
With `O=[N+]([O-])O[C@@H]1CO[C@H]2[C@@H]1OC[C@@H]2O`, the Potency entry in test [1], in test [2], in test [3], in test [4], in test [6] and in test [7] was “inactive” throughout. In test [5], the max activation is -3.54%.
